Data as given in paper PMC4242493, “Sequence specificity incompletely defines the genome-wide occupancy of Myc”.
The full ranking holds about 33,000 sequences; the median of “normalized occupancy” is about 0.075, and the highest 2% start at about 0.095. This excerpt belongs to a sample that is enriched for the highest values.

Biological target: MaxL homodimer (Homo sapiens, UniProt P61244 1-160)
Test: universal protein-binding microarray (PBM); PBS-based mixture, 10 nM His-tagged protein dimer, 2% milk, 200 ng/uL BSA, 50 ng/uL salmon testes DNA, 0.02% TX-100; detection with Alexa 488 anti-His antibody;; high values mean tight binding
Settings: protein: recombinant; tags: C-terminal His-tag (pET21a); chain copies: 2; dsDNA, one strand shown
How it was run: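 His-tagged protein dimer at 10 nM was bound to Agilent 4 x 44 K 'all 10-mer' universal arrays and detected with 10 ng/μL fluorophore-conjugated anti-His antibody on a GenePix 4400A, giving an intensity per 8-mer. Binding occupancy normalises each intensity to the top-ranked one.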

Sequence of MaxL homodimer (P61244 whole entry): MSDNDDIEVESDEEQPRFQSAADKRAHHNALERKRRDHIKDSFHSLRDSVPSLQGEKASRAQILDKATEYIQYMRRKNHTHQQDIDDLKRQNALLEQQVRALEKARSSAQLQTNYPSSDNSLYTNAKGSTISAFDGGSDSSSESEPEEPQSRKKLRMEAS

Row | Sequence | binding signal [normalized occupancy]
1 | ACATGTGA | 0.166
2 | CTGAATAC | 0.0791
3 | CGCCACGC | 0.0953
4 | TAGCATGA | 0.0921
5 | GCGTGCAA | 0.0963
6 | CTAATGTA | 0.078
7 | AATATAAG | 0.0817
8 | AGGCGTCA | 0.0742
9 | GAAATTTA | 0.0725
10 | GAAATAGC | 0.0789
11 | ATGCATAG | 0.0814
12 | CCACGAGC | 0.0889
13 | AAGGTGGC | 0.0758
14 | CTGCGTGC | 0.0861
15 | ATGGCACA | 0.0786
16 | ACACGCGT | 0.13
17 | CATATGTC | 0.0943
18 | GCCTCTCC | 0.076
19 | ACGCATTC | 0.0764
20 | CACGTGGG | 0.707
21 | CGTGACCA | 0.0992
22 | GCGTGGAC | 0.0976

Row | Sequence | binding signal [normalized occupancy]
23 | ACCACAAA | 0.0758
24 | CATACATG | 0.0969
25 | ACGTGAAG | 0.1
26 | CGACTAAA | 0.0736
27 | AAACATGG | 0.0874
28 | TACGTGGA | 0.0878
29 | ATGGGAGC | 0.0768
30 | CCGTGGCC | 0.0738
31 | CACATTGG | 0.0977
32 | ATGATTTA | 0.079
33 | CTCTCAGC | 0.0719
34 | CATGCGGA | 0.126
35 | AGCATCCC | 0.077
36 | CTCACTTC | 0.0734
37 | ACGAGACA | 0.0856
38 | GGAGAAGA | 0.0765
39 | GCCCCACA | 0.0784
40 | CATGCGAA | 0.0898
41 | ACACATGG | 0.159
42 | GTGAGTCA | 0.0793
43 | ACGTGGAA | 0.108
44 | ATAAATAG | 0.0754

Row | Sequence | binding signal [normalized occupancy]
45 | AATCGTGG | 0.0832
46 | TCATGCGA | 0.0877
47 | ATTAAGGA | 0.0744
48 | AAGACTAT | 0.0779
49 | AAATGCTG | 0.0762
50 | AGCATCTC | 0.0746
51 | ACACCACC | 0.086
52 | AGCGTGTC | 0.0932
53 | AATAGTAA | 0.0776
54 | CAGGTGAC | 0.0878
55 | ACACGTCC | 0.08
56 | CCACGAAG | 0.0767
57 | CCTGCTGA | 0.0756
58 | ACCTCATG | 0.113
59 | CGGCATAC | 0.0757
60 | AAGAACTC | 0.0732
61 | TGACTCAA | 0.0763
62 | AACATGTT | 0.0895
63 | TACTTATA | 0.0836
64 | CGCACGAA | 0.0816
65 | CTTGTGTA | 0.0811
66 | ACGACGTC | 0.0746

Row | Sequence | binding signal [normalized occupancy]
67 | ACAGAAGA | 0.0734
68 | AATAACCC | 0.0806
69 | GCATGGAC | 0.0979
70 | AATGTTTA | 0.0748
71 | ACATCCGC | 0.0795
72 | CTTACAAC | 0.0757
73 | AAAACGTT | 0.0743
74 | CGCATGCC | 0.116
75 | ATAATGAC | 0.0804
76 | AGTCAGGC | 0.0722
77 | ACCCATGA | 0.0882
78 | GCATGAGA | 0.0947
79 | ACAACGTA | 0.077
80 | GCCCCCCC | 0.0757
81 | GGGGGCAC | 0.0775
82 | GAAGCATC | 0.076
83 | ATTCTATG | 0.0827
84 | CTCGAAAA | 0.0738
85 | CCGCCACC | 0.0762
86 | GGCATGAA | 0.081
87 | ATTGAAGC | 0.0724
88 | ACACACGG | 0.083

Row | Sequence | binding signal [normalized occupancy]
89 | CATATGAC | 0.0954
90 | CATGGTAA | 0.0939
91 | AACATGGA | 0.0836
92 | ATACGTGA | 0.081
93 | AACGTTCA | 0.0836
94 | GACGCGTC | 0.0757
95 | ACTGCATG | 0.0859
96 | CCGTGTGA | 0.0836
97 | GAGCACAC | 0.0956
98 | ATCATGGG | 0.0858
99 | GCACGCCA | 0.0859
100 | ATAACATC | 0.0807
101 | AGAGATTC | 0.0757
102 | CCATGAGC | 0.0818
103 | ACCCCATA | 0.0838
104 | ATCGCCAG | 0.0753
105 | CGCACAAA | 0.0718
106 | CAACGTTA | 0.0767
107 | AAGTGGCT | 0.072
108 | GGCGCACA | 0.0793
109 | AGGTGATA | 0.0839
110 | CCAGGGGA | 0.0742
